Screen size: about 5,500 compounds; about 2,000 (36%) were called active. About 18% were inconclusive and are not listed. Cut-off read from the data, not from the text of the source: active = normalized growth mostly below about 0.91 (no sharp cut-off); inconclusive = no clear call, values can overlap the other calls; inactive = mostly above about 0.92. The list shows a part of the results.
Experiment: chemical genetic growth profiling, strain panel (AID 1159580);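 note: tested at 20 µM; growth read once vehicle control cultures reached saturation at 30 °C; 1 = growth at the plate median or of vehicle wells; lower values mean less growth of the strain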
Conditions: growth OD

Measured: normalized growth

CNC(Cc1c[nH]c2ccccc12)C(=O)O (centres undefined)
inactive: S. cerevisiae deletion strains, locus YJR066W, strain TOR1, active compounds read low 0.932 | S. cerevisiae deletion strains, locus YKL009W, strain mrt4, active compounds read low 0.99 | S. cerevisiae deletion strains, locus YKL068W, active compounds read low 0.992 | S. cerevisiae deletion strains, locus YKL085W, strain MDH1 (second series), active compounds read low 0.983 | S. cerevisiae deletion strains, locus YKL085W, strain MDH1, active compounds read low 0.983 | S. cerevisiae deletion strains, locus YKL160W, strain elf1, active compounds read low 0.973 | S. cerevisiae deletion strains, locus YKR001C, strain vps1, active compounds read low 1 | S. cerevisiae deletion strains, locus YKR026C, strain gcn3, active compounds read low 0.975 | S. cerevisiae deletion strains, locus YKR091W, strain srl3, active compounds read low 0.976 | S. cerevisiae deletion strains, locus YLL001W, strain dnm1, active compounds read low 0.972 | S. cerevisiae deletion strains, locus YLL026W, active compounds read low 0.974 | S. cerevisiae deletion strains, locus YLL041C, strain sdh2, active compounds read low 0.981 | S. cerevisiae deletion strains, locus YLR027C, strain aat2, active compounds read low 0.965 | S. cerevisiae deletion strains, locus YLR039C, strain RIC1, active compounds read low 1.03 | S. cerevisiae deletion strains, locus YLR058C, strain SHM2, active compounds read low 0.989 | S. cerevisiae deletion strains, locus YLR102C, strain apc9, active compounds read low 0.995 | S. cerevisiae deletion strains, locus YLR113W, strain HOG1, active compounds read low 1.07 | S. cerevisiae deletion strains, locus YLR221C, strain rsa3, active compounds read low 1.01 | S. cerevisiae deletion strains, locus YLR258W, strain gsy2, active compounds read low 0.99 | S. cerevisiae deletion strains, locus YLR262C, strain YPT6 (second series), active compounds read low 1.01 | S. cerevisiae deletion strains, locus YLR262C, strain YPT6, active compounds read low 1.01 | S. cerevisiae deletion strains, locus YLR268W, strain sec22, active compounds read low 1.03 | S. cerevisiae deletion strains, locus YLR320W, strain mms22, active compounds read low 1.02 | S. cerevisiae deletion strains, locus YLR330W, strain CHS5, active compounds read low 0.987 | S. cerevisiae deletion strains, locus YLR342W, strain FKS1 (second series), active compounds read low 0.957 | S. cerevisiae deletion strains, locus YLR342W, strain FKS1, active compounds read low 0.989 | S. cerevisiae deletion strains, locus YLR357W, strain rsc2, active compounds read low 0.951 | S. cerevisiae deletion strains, locus YLR370C, strain arc18, active compounds read low 0.987 | S. cerevisiae deletion strains, locus YLR371W, strain rom2, active compounds read low 0.969 | S. cerevisiae deletion strains, locus YLR384C, strain iki3, active compounds read low 1.01 | S. cerevisiae deletion strains, locus YLR418C, strain cdc73, active compounds read low 0.983 | S. cerevisiae deletion strains, locus YML016C, strain PPZ1, active compounds read low 0.984 | S. cerevisiae deletion strains, locus YML032C, strain rad52, active compounds read low 0.963 | S. cerevisiae deletion strains, locus YML120C, strain ndi1, active compounds read low 0.983 | S. cerevisiae deletion strains, locus YML124C, strain tub3, active compounds read low 0.994 | S. cerevisiae deletion strains, locus YMR058W, strain fet3, active compounds read low 0.981 | S. cerevisiae deletion strains, locus YMR078C, strain ctf18, active compounds read low 0.984 | S. cerevisiae deletion strains, locus YMR125W, strain sto1, active compounds read low 0.973 | S. cerevisiae deletion strains, locus YMR129W, active compounds read low 0.988 | S. cerevisiae deletion strains, locus YMR205C, strain PFK2, active compounds read low 0.965 | S. cerevisiae deletion strains, locus YMR223W, strain ubp8, active compounds read low 0.972 | S. cerevisiae deletion strains, locus YMR231W, strain pep5, active compounds read low 0.976 | S. cerevisiae deletion strains, locus YMR263W, strain SAP30, active compounds read low 0.982 | S. cerevisiae deletion strains, locus YMR307W, strain GAS1, active compounds read low 0.902 | S. cerevisiae deletion strains, locus YNL067W, strain RPL9B, active compounds read low 0.988 | S. cerevisiae deletion strains, locus YNL071W, strain lat1, active compounds read low 0.989 | S. cerevisiae deletion strains, locus YNL128W, strain TEP1, active compounds read low 0.983 | S. cerevisiae deletion strains, locus YNL153C, strain GIM3, active compounds read low 0.976 | S. cerevisiae deletion strains, locus YNL183C, strain NPR1, active compounds read low 0.993 | S. cerevisiae deletion strains, locus YNL209W, strain ssb2, active compounds read low 0.982 | S. cerevisiae deletion strains, locus YNL233W, strain BNI4, active compounds read low 1 | S. cerevisiae deletion strains, locus YNL248C, strain rpa49, active compounds read low 0.962 | S. cerevisiae deletion strains, locus YNL250W, strain rad50, active compounds read low 0.961 | S. cerevisiae deletion strains, locus YNL271C, strain bni1, active compounds read low 0.994 | S. cerevisiae deletion strains, locus YNL298W, strain CLA4, active compounds read low 0.987 | S. cerevisiae deletion strains, locus YNL307C, strain MCK1, active compounds read low 0.988 | S. cerevisiae deletion strains, locus YNL322C, strain KRE1 (second series), active compounds read low 0.986 | S. cerevisiae deletion strains, locus YNL322C, strain KRE1, active compounds read low 0.985 | S. cerevisiae deletion strains, locus YNR049C, strain mso1, active compounds read low 0.978 | S. cerevisiae deletion strains, locus YNR052C, strain pop2, active compounds read low 0.983 | S. cerevisiae deletion strains, locus YOL012C, strain htz1 1.5 | S. cerevisiae deletion strains, locus YOL147C, strain pex11, active compounds read low 1.01 | S. cerevisiae deletion strains, locus YOR001W, strain rrp6, active compounds read low 0.975 | S. cerevisiae deletion strains, locus YOR061W, strain CKA2, active compounds read low 0.961 | S. cerevisiae deletion strains, locus YOR069W, strain VPS5, active compounds read low 0.999 | S. cerevisiae deletion strains, locus YOR070C, strain gyp1, active compounds read low 1 | S. cerevisiae deletion strains, locus YOR080W, strain dia2, active compounds read low 0.99 | S. cerevisiae deletion strains, locus YOR083W, strain WHI5, active compounds read low 0.975 | S. cerevisiae deletion strains, locus YOR106W, strain vam3, active compounds read low 0.96 | S. cerevisiae deletion strains, locus YOR136W, strain idh2, active compounds read low 0.991 | S. cerevisiae deletion strains, locus YOR144C, strain elg1, active compounds read low 0.988 | S. cerevisiae deletion strains, locus YOR184W, strain ser1, active compounds read low 0.985 | S. cerevisiae deletion strains, locus YOR231W, strain MKK1, active compounds read low 1 | S. cerevisiae deletion strains, locus YOR265W, strain rbl2, active compounds read low 0.974 | S. cerevisiae deletion strains, locus YOR270C, strain vph1, active compounds read low 0.972 | S. cerevisiae deletion strains, locus YOR290C, strain snf2, active compounds read low 0.934 | S. cerevisiae deletion strains, locus YOR316C, strain cot1, active compounds read low 0.991 | S. cerevisiae deletion strains, locus YPL051W, strain arl3, active compounds read low 0.99 | S. cerevisiae deletion strains, locus YPL055C, strain LGE1, active compounds read low 0.953 | S. cerevisiae deletion strains, locus YPL078C, strain atp4, active compounds read low 0.959 | S. cerevisiae deletion strains, locus YPL106C, strain sse1, active compounds read low 0.985 | S. cerevisiae deletion strains, locus YPL240C, strain hsp82, active compounds read low 0.989 | S. cerevisiae deletion strains, locus YPL256C, strain CLN2, active compounds read low 0.978 | S. cerevisiae deletion strains, locus YPR119W, strain clb2, active compounds read low 0.997 | S. cerevisiae deletion strains, locus YPR141C, strain kar3, active compounds read low 0.986 | S. cerevisiae deletion strains, locus YPR163C, strain tif3, active compounds read low 0.993 | S. cerevisiae deletion strains, locus YPR167C, strain met16, active compounds read low 0.992 | S. cerevisiae deletion strains, strain wtn01, active compounds read low 1.02 | S. cerevisiae strains, strain wild type, active compounds read low 1
